Assay outcomes from PubChem BioAssay.
Luciferase inh: blocks purified firefly luciferase enzyme activity. purified P. pyralis luciferase, luminescence, biochemical. 76,000 compounds, 2.5% hits. P08659. Potency, µM (doses to about 115 µM), most hits filed as inhibitors; also: nearly all actives have a fitted effect of over 65% in size
Target sequence (P08659 whole entry, looked up): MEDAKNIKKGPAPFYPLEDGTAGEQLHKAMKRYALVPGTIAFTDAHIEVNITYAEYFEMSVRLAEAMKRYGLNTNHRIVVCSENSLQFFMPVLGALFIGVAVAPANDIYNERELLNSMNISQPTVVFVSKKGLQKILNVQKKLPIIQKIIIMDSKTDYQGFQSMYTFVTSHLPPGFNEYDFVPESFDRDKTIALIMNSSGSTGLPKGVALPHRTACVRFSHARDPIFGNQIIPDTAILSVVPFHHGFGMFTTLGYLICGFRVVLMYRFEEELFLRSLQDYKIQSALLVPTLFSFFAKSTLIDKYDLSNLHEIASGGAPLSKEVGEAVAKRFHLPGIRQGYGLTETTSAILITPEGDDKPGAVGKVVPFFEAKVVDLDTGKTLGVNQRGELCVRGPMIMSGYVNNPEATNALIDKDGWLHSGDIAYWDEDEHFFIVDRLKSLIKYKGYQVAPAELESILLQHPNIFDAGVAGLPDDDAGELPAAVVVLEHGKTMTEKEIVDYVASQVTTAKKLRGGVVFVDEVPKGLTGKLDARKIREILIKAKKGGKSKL
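Purified P. pyralis luciferase (10nM final) in 50mM Tris acetate pH 7.5, 10mM Mg acetate, 0.01% Tween-20, 0.05% BSA with 10uM D-luciferin and 10uM ATP. Compounds titrated qHTS. Luminescence imaged on CCD.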
HEK cytotox: kills HEK 293 cells | HEK 293 viability, ATP luminescence (CellTiter-Glo), 48-72 h | Potency, µM (top dose mostly 115 µM), actives largely listed as inhibitors | 94,000 compounds, 6.6% hits | AID 1345083; also: nearly all actives have a fitted effect of over 60% in size
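HEK 293 seeded at 250 cells/well receive compound via pintool. After 48 or 72 hr at 37 degree Celsius, 5% CO2 and 95% humidity, CellTiter-Glo is dispensed and luminescence read following 10 min at room temperature.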
hNpr1 antagonist: human Npr1 receptor antagonism; P16066; HEK293 hNpr1 GloSensor cGMP, ANP-stimulated luminescence; Potency, µM (highest dose often 46.3 µM), actives largely listed as inhibitors; 76,000 compounds, 1.6% hits; AID 1347048; calls by dose curve; also: nearly all actives have a fitted effect of over 60% in size
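HEK293 cells stably expressing human Npr1 and cGMP GloSensor pGS-40F, loaded 2 h with 2% GloSensor reagent, given compound 30 min at room temperature. Luminescence read before and 20 min after 0.1 nM hNppA.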
3T3 cytotox: cytotoxic compounds in NIH 3T3 cells. NIH 3T3 viability, CellTiter-Glo ATP luminescence, 48-72 h. 94,000 compounds, 4.3% hits. Potency, µM (highest dose often 96.7 µM), usual class: inhibitors; also: nearly all actives have a fitted effect of over 55% in size
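Cytotoxicity is measured as loss of cellular ATP: NIH 3T3 cells (400/well) are exposed to compound for 48 or 72 hr at 37 °C, then CellTiter-Glo luminescence is imaged after 10 min at room temperature.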
Large screens that a line does not name were inactive. An excerpt weighted towards active compounds, which were near 11% of everything screened. Unless noted, calls follow the shape of the dose curve; as a rule, active = well fitted curve in the direction sought with a large enough effect; inconclusive = small, poorly fitted or top-dose-only effect, or another doubt; inactive = no such curve, though single readings can be large; an effect the other way counts as inactive or inconclusive.

CCC1Oc2ccc(NC(=O)Cc3ccc(OC)cc3)cc2CN(Cc2ccc3c(c2)OCO3)C1=O (stereo not drawn)	HEK cytotox 22µM, 3T3 cytotox inconclusive
CCc1ccc(NC(=O)Cn2c(-c3ccc(Cl)cc3)nc(C)c(CCO)c2=O)cc1	HEK cytotox 39.8µM, 3T3 cytotox 44.7µM
COc1ccccc1Oc1ncccc1CNC1CCCC1	none
COc1ccc(NC(=O)Cn2c(N3CCCCC3)nc(C)c(C)c2=O)cc1Cl	HEK cytotox 25.1µM, 3T3 cytotox inconclusive
Cc1cc(C)c(CNC(=O)c2nc(-c3ccc(CN(C)C)cc3)cc3c2ccn3C(C)C)c(=O)[nH]1	HEK cytotox inconclusive, 3T3 cytotox 14µM
CN1CCN(c2ccc(-c3noc([C@@H]4CCCN4Cc4ccccc4)n3)cn2)CC1	HEK cytotox 71µM, 3T3 cytotox 100µM
c1cnc2nc(-c3ccncc3)[nH]c2c1	3T3 cytotox inconclusive
COc1ccccc1-c1cc(-c2cccnc2)c2cncn2c1	HEK cytotox inconclusive, 3T3 cytotox inconclusive
Cc1ccc(C(=O)NC2CCN(Cc3ccc(-c4ccsc4)cc3)C2)cc1 (stereo not drawn)	none (no result: Luciferase inh, hNpr1 antagonist)
CC(C)(C)CNCC1(O)CCCN(Cc2cccc(F)c2F)C1=O (stereo not drawn)	HEK cytotox inconclusive
COc1ccccc1CNC[C@H]1O[C@H](Cc2cc(CN(C)C)on2)CC[C@@H]1O	none
CCc1nc2c(c(-c3ccc(O)cc3)n1)CCN(Cc1ccccc1C(F)(F)F)CC2	HEK cytotox inconclusive, 3T3 cytotox 40µM
COc1ccccc1OCCNC(=O)[C@H]1CCC[C@H]1NC(=O)c1ccncc1	none
c1cncc(-c2ccnc3nc(CCC4CCCC4)nn23)c1	HEK cytotox inconclusive, 3T3 cytotox inconclusive
COCCN1CCNc2cc(NCc3ccccc3)ncc2C1	HEK cytotox inconclusive, 3T3 cytotox inconclusive
O=c1n(-c2ccc([N+](=O)[O-])cc2)nc2n1CCN(Cc1cccc3ccccc13)C2	HEK cytotox inconclusive, 3T3 cytotox inconclusive
Cc1ccc(NC(=O)N2Cc3[nH]cnc3C[C@H]2c2nc(-c3ccc(Cl)cc3)no2)cc1	Luciferase inh 39.8µM, HEK cytotox 70.8µM, hNpr1 antagonist inconclusive, 3T3 cytotox inconclusive
C[C@@H]1CN(c2ccc3nnc(-c4ccccn4)n3n2)C[C@H](C)O1	HEK cytotox inconclusive, 3T3 cytotox 79µM
Cc1cc(C(=O)N2CC(C(=O)NCCc3ccncc3)C3(CCOCC3)C2)nn1C (stereo not drawn)	none
O=C(NCc1cccc(C(F)(F)F)c1)C1CCCN1Cc1ccc(-c2cncnc2)cc1 (stereo not drawn)	HEK cytotox 50.1µM, 3T3 cytotox inconclusive (no result: Luciferase inh, hNpr1 antagonist)
COc1ccc(-c2c(C(=O)NCc3ccccn3)nc3sccn23)cc1	none (no result: Luciferase inh, hNpr1 antagonist)
COC(=O)CNC(=O)N1c2ccccc2CC1c1nc(C(C)C)no1 (stereo not drawn)	none
COc1ccc(-c2ccccc2NC(=O)C2CCCN(Cc3ccc(F)c(F)c3)C2)cc1 (stereo not drawn)	none
O=C(c1coc(COc2ccc(F)cc2Cl)n1)N1CCCCO1	Luciferase inh 35µM, HEK cytotox inconclusive
CC(C)CCN1CCOc2cc(C(=O)N(C)c3cccnc3)ccc2C1	HEK cytotox 112µM, 3T3 cytotox inconclusive
COc1ccc2[nH]c3c(c2c1)CCNC31CCN(Cc2ccc(F)c(F)c2)CC1	HEK cytotox inconclusive, 3T3 cytotox 35µM
CC1(c2ccccc2)N(Cc2ccccc2F)C(=O)OC12CCN(C(=O)CN1CCOCC1)CC2 (stereo not drawn)	3T3 cytotox 22µM
COc1ccc(C(=O)N2CCN(C(=O)N3CC4CC(C3)[C@H]3CCCC(=O)N3C4)CC2)cc1F (stereo partly drawn)	none
Cc1noc(-c2ccc(OC3CN(C(=O)c4cccc5[nH]ccc45)C3)cc2)n1	Luciferase inh 35.5µM, HEK cytotox inconclusive, hNpr1 antagonist inconclusive, 3T3 cytotox inconclusive
Cc1cc(C)n(CCC(=O)N[C@@H]2CN(c3ncccn3)C[C@H]2CO)n1	none
O=C(C1CCCC1)N1CCCCC12Cc1ccccc1NC2=O (stereo not drawn)	none
CCOC(=O)C1=C(C)N=C2SC=C(CC(=O)NCc3ccco3)N2C1c1cccc([N+](=O)[O-])c1 (stereo not drawn)	HEK cytotox inconclusive, hNpr1 antagonist inconclusive, 3T3 cytotox inconclusive
CCc1nc(NCc2cn[nH]c2-c2ccc(Cl)cc2)c2cnn(C)c2n1	HEK cytotox inconclusive, 3T3 cytotox 45µM
O=C(c1cc2ccccc2[nH]1)N1CCCC(n2cc(-c3nc(-c4ccccc4)no3)nn2)C1 (stereo not drawn)	Luciferase inh inconclusive
CC(C)c1cc(C(=O)NCC2OCCc3ccccc32)nc2ncnn12 (stereo not drawn)	none
CCc1cnc(C)nc1N1CCCn2nc(CCC(=O)NC3CC3)cc2C1	none
O=C1CC(c2ccccc2)N(C(=O)CNC(=O)Nc2ccccc2)CCCCCCN1 (stereo not drawn)	none
CCCN(C)c1nccnc1OC1CCN(C(=O)c2ccc(F)cc2)C1 (stereo not drawn)	Luciferase inh 35.5µM, HEK cytotox inconclusive
Cc1nn(-c2ccc(F)cc2)c(C)c1[C@@H]1C=C[C@@H](NCc2ccc(C(C)C)cc2)C1	HEK cytotox 11µM, hNpr1 antagonist inconclusive, 3T3 cytotox 10µM
c1ccc(OCC2CN(Cc3ccncc3)CC23CN(c2ccccc2)C3)cc1 (stereo not drawn)	HEK cytotox inconclusive, 3T3 cytotox 89µM
CC(C)(C)OC(=O)N1CC(NCc2ccc(C(F)(F)F)cc2)C1	none (no result: Luciferase inh, hNpr1 antagonist)
COc1cccc(NC(=O)Cn2c(C)ccc(NC(=O)Nc3ccc(C)cc3)c2=O)c1	Luciferase inh 1µM, HEK cytotox 79.4µM, hNpr1 antagonist inconclusive, 3T3 cytotox inconclusive
Cc1ccccc1-c1nccn2c(C3CN(Cc4ccccc4O)C3)ncc12	HEK cytotox 89µM, 3T3 cytotox 100µM
Cc1nn(-c2ccc(C(C)C)cc2)c(C)c1[C@@H]1C=C[C@@H](NC(=O)NC2CCCCC2)C1	Luciferase inh 7.94µM, HEK cytotox inconclusive, hNpr1 antagonist inconclusive, 3T3 cytotox inconclusive
CC(C)c1ccc(CC(=O)N2CCCc3ncc(C(=O)Nc4ccc5[nH]ccc5c4)cc32)cc1	HEK cytotox 35.5µM, 3T3 cytotox inconclusive
CC(C)c1cc(CN(C)C(=O)CN2C(=O)COc3cccnc32)on1	none
CCN1c2cc(C(=O)Nc3ccc(OC(F)(F)F)cc3)ccc2C(=O)N2CCCCCC21 (stereo not drawn)	HEK cytotox 32µM, 3T3 cytotox 25µM
COCCN(C)C(=O)c1coc(COc2ccc(F)cc2Cl)n1	3T3 cytotox inconclusive
O=[S+]([O-])(NCC1CN(Cc2ccc(O)cc2)CC12CN(c1ccccc1)C2)c1ccccc1 (stereo not drawn)	HEK cytotox inconclusive, 3T3 cytotox 18µM
O=C(NCCc1ccccc1)N(C1CCOCC1)C1CCN(Cc2cccnc2)CC1	none
